Assay in all cases: DAPPL (digital affinity profiling via proximity ligation, sequencing); 10 mM Tris-HCl pH 7.5, 50 mM NaCl, 1 mM DTT, 4% glycerol, room temperature, 30 min; GST-TFs on glutathione beads, 16-mer random dsDNA library, 0.1% formaldehyde crosslink after washing; high values mean tight binding
The target of experiment [1] is T1, FLI1 (Homo sapiens, UniProt Q01543 1-452).
T1 sequence: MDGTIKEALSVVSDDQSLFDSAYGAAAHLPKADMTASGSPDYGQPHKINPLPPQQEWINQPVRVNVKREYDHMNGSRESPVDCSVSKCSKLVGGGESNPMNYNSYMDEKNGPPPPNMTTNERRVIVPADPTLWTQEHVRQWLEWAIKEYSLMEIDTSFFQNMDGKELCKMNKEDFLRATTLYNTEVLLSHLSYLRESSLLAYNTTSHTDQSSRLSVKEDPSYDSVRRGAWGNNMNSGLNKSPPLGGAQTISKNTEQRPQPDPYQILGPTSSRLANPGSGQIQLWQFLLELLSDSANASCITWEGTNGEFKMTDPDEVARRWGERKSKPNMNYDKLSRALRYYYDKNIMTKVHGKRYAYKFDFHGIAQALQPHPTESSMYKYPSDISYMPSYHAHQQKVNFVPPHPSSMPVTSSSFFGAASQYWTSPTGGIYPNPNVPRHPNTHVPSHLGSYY
The note with it: protein: recombinant; tags: N-terminal GST; dsDNA, one strand shown. Summed up: (§1)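 Binding signal is defined as a hexamer's read frequency for one factor over its frequency for the tag-only sample. To obtain reads, GST-fused human transcription factors were expressed in yeast, captured on glutathione beads, barcoded with DNA and pooled with that sample. Pools met 200 nmole of a 16-mer random double-stranded DNA library in Tris/NaCl/DTT/glycerol buffer for 30 min at room temperature before washing, 0.1% formaldehyde crosslinking, proximity ligation (BsaI/T4 ligase, 1 h, 37 °C), PCR and Illumina NextSeq500 sequencing.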

Experiment [2] addresses T2, ELK1 (Homo sapiens, UniProt P19419 1-428).
T2 sequence: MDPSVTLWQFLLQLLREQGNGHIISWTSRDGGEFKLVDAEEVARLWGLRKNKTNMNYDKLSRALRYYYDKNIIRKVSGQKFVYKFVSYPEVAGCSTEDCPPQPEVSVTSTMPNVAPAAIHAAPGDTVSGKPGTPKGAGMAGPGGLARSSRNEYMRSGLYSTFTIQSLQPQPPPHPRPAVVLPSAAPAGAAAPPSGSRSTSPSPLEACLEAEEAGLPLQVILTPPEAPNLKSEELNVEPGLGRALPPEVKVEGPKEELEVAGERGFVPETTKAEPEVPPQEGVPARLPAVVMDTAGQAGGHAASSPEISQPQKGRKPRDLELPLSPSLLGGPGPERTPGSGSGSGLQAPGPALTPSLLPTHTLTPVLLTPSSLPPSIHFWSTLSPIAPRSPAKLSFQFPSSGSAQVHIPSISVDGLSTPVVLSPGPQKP
The note with it: protein: recombinant; tags: N-terminal GST; dsDNA, one strand shown. Summed up:
as §1

Experiment [3] has as its target T3, GABPA (Homo sapiens, UniProt Q06546 1-454).
T3 sequence: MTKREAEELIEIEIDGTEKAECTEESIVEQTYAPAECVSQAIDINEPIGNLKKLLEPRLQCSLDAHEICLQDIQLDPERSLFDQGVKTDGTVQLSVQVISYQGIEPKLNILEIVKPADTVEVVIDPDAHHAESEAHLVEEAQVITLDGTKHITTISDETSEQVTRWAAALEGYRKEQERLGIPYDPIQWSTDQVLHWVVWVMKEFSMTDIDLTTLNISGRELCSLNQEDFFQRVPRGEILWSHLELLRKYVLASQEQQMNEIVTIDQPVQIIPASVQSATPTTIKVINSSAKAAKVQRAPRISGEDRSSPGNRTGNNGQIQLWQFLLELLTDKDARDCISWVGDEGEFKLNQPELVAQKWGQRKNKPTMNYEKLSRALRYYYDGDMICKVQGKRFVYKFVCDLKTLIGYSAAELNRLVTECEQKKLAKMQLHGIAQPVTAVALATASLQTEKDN
As to conditions: protein: recombinant; tags: N-terminal GST; dsDNA, one strand shown. Summed up:
as §1

Experiment [4] deals with T4, ERG (Homo sapiens, UniProt P11308 1-479).
T4 sequence: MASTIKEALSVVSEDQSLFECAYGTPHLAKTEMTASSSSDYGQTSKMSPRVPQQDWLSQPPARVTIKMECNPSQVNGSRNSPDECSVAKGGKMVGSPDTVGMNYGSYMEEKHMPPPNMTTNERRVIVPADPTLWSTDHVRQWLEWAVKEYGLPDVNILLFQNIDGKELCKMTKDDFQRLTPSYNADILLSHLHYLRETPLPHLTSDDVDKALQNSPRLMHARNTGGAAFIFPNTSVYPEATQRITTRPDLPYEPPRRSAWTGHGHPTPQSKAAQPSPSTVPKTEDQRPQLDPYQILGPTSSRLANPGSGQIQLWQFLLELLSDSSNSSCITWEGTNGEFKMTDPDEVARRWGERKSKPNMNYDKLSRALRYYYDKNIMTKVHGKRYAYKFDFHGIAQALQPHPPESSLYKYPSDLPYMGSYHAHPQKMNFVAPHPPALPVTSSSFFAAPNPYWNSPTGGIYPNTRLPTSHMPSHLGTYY
As to conditions: protein: recombinant; tags: N-terminal GST; dsDNA, one strand shown. Summed up:
as §1

In experiment [5] the target is ELF1 (Homo sapiens, UniProt P32519 1-619). The note with it: protein: recombinant; tags: N-terminal GST; dsDNA, one strand shown. Summed up: as §1
Experiment [6] deals with T5, EHF (Homo sapiens, UniProt Q9NZC4 1-300).
T5 sequence: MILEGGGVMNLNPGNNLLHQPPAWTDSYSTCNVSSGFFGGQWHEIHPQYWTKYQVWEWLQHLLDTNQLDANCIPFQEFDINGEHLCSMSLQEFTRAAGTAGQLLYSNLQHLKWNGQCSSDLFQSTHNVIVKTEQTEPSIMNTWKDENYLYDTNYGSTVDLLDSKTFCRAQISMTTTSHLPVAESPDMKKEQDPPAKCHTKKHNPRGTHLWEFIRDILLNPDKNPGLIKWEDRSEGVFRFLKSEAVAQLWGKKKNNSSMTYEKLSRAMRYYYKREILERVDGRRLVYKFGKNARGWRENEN
As to conditions: protein: recombinant; tags: N-terminal GST; dsDNA, one strand shown. Summed up:
as §1

Experiment [7] addresses SPI1 (Homo sapiens, UniProt P17947 1-270). The note with it: protein: recombinant; tags: N-terminal GST; dsDNA, one strand shown. Summed up:
as §1

Experiment [8] has as its target SPIB (Homo sapiens, UniProt Q01892 1-262). The note with it: protein: recombinant; tags: N-terminal GST; dsDNA, one strand shown. Summed up:
as §1

In experiment [9] the target is T6, ELK3 (Homo sapiens, UniProt P41970 1-407).
T6 sequence: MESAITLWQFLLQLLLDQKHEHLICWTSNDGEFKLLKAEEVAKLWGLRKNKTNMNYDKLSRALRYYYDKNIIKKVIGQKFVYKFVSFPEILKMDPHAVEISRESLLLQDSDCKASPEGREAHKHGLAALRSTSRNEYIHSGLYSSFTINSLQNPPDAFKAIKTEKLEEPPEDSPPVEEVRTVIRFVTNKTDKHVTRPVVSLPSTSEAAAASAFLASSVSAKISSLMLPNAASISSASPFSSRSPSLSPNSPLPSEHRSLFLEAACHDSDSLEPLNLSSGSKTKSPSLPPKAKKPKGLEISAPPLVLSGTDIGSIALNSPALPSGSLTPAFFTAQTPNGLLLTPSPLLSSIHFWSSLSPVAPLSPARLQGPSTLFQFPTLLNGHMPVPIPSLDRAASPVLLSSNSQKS
The note with it: protein: recombinant; tags: N-terminal GST; dsDNA, one strand shown. Summed up: as §1

Experiment [10] has as its target T7, FEV (Homo sapiens, UniProt Q99581 1-238).
T7 sequence: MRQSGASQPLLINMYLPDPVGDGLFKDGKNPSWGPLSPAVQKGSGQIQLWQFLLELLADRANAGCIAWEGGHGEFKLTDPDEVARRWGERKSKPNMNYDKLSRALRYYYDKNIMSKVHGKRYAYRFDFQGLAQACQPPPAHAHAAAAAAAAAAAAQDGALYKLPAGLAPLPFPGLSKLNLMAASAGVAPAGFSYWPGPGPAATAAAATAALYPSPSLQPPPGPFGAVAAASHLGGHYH
The note with it: protein: recombinant; tags: N-terminal GST; dsDNA, one strand shown. Summed up:
as §1

The target in experiment [11] is ETV5 (Homo sapiens, UniProt P41161 1-510). As to conditions: protein: recombinant; tags: N-terminal GST; dsDNA, one strand shown. Summed up: as §1
Experiment [12] has as its target HSF1 (Homo sapiens, UniProt Q00613 1-529). The note with it: protein: recombinant; tags: N-terminal GST; chain copies: 3; dsDNA, one strand shown. Summed up: as §1
For experiment [13], the target named is ELF4 (Homo sapiens, UniProt Q99607 1-663). As to conditions: protein: recombinant; tags: N-terminal GST; dsDNA, one strand shown. Summed up: as §1
Experiment [14] deals with T8, ELK4 (Homo sapiens, UniProt P28324-2 1-405).
T8 sequence: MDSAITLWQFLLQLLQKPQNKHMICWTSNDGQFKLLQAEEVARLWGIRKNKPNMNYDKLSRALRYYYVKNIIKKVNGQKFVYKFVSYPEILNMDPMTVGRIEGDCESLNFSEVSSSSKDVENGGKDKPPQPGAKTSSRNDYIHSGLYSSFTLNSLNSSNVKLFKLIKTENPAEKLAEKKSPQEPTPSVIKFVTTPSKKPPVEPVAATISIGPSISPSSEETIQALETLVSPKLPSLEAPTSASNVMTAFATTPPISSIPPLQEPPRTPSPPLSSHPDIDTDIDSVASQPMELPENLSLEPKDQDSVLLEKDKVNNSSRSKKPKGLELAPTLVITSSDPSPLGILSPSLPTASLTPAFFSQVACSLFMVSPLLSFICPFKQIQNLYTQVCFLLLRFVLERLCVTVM
The note with it: protein: recombinant; tags: N-terminal GST; dsDNA, one strand shown. Summed up: as §1

Experiment [15] has as its target T9, ETV2 (Homo sapiens, UniProt O00321 1-342).
T9 sequence: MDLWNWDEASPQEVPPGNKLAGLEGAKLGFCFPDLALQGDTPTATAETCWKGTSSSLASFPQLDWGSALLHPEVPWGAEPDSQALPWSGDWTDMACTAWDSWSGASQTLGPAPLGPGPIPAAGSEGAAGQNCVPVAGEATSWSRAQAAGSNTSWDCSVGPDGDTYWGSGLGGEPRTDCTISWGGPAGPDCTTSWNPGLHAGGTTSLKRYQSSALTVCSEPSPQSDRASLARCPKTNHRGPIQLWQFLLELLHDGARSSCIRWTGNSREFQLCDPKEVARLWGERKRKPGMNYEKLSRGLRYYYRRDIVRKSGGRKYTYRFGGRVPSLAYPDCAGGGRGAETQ
As to conditions: protein: recombinant; tags: N-terminal GST; dsDNA, one strand shown. Summed up:
as §1

Experiment [16] deals with T10, ELF3 (Homo sapiens, UniProt P78545 1-371).
T10 sequence: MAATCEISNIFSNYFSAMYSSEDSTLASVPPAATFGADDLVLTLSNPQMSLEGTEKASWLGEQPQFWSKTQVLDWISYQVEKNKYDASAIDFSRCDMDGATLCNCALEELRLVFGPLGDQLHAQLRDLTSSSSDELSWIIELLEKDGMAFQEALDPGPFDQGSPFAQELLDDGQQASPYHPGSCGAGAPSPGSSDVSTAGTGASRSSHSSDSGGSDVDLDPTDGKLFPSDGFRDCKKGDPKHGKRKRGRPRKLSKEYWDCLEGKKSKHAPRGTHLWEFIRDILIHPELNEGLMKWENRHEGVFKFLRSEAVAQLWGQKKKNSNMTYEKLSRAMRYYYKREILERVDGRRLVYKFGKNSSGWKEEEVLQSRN
As to conditions: protein: recombinant; tags: N-terminal GST; dsDNA, one strand shown. Summed up:
as §1

The target in experiment [17] is CRX (Homo sapiens, UniProt O43186 1-299). The note with it: protein: recombinant; tags: N-terminal GST; dsDNA, one strand shown. Summed up:
as §1

The target in experiment [18] is ETV1 (Homo sapiens, UniProt P50549 1-477). As to conditions: protein: recombinant; tags: N-terminal GST; dsDNA, one strand shown. Summed up:
as §1

Chain of ETV5 (P41161 whole entry): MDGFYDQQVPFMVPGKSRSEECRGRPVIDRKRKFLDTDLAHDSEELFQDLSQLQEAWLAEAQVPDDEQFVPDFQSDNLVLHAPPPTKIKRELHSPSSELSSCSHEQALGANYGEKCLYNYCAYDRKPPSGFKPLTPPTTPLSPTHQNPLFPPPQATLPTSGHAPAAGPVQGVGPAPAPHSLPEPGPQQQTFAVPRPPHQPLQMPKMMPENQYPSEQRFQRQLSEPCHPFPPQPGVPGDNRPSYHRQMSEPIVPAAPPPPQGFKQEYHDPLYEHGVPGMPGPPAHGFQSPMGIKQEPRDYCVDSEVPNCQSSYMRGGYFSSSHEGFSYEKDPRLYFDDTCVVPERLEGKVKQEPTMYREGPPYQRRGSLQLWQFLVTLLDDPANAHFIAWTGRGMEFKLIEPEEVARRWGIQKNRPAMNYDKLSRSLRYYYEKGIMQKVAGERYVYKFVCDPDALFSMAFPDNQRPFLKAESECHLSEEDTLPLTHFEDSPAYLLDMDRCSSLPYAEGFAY
Chain of ETV1 (P50549 whole entry): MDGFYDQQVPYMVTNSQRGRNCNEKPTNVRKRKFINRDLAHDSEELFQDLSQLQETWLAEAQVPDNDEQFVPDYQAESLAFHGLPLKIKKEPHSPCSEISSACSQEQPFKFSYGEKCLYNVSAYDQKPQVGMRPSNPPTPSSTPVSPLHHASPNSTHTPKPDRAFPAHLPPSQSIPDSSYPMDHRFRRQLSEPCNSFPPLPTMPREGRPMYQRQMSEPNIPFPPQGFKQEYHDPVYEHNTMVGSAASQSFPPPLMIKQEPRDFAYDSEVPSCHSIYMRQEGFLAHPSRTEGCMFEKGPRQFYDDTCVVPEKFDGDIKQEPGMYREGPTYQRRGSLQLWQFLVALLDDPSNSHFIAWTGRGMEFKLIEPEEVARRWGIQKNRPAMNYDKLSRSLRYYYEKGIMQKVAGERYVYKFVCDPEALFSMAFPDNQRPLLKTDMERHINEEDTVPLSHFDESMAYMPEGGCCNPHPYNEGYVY
Chain of ELF4 (Q99607 whole entry): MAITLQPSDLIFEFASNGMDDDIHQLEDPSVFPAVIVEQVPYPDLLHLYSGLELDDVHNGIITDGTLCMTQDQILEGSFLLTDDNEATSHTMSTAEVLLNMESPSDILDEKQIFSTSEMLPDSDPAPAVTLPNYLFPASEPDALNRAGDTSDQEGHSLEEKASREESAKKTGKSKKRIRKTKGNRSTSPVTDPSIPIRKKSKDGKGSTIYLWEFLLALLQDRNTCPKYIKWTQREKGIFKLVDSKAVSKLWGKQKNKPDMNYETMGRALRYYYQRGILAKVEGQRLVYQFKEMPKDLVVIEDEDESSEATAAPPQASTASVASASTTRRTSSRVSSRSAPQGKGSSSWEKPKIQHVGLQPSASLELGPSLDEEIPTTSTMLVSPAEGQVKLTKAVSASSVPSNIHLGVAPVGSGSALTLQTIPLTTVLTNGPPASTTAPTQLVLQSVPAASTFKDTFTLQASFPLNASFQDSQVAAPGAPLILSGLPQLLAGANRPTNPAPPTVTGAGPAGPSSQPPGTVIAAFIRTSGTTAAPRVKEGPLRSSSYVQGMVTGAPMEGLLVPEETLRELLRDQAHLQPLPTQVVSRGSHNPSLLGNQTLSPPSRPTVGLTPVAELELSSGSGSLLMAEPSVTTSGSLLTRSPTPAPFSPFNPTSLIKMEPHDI
Chain of ELF1 (P32519 whole entry): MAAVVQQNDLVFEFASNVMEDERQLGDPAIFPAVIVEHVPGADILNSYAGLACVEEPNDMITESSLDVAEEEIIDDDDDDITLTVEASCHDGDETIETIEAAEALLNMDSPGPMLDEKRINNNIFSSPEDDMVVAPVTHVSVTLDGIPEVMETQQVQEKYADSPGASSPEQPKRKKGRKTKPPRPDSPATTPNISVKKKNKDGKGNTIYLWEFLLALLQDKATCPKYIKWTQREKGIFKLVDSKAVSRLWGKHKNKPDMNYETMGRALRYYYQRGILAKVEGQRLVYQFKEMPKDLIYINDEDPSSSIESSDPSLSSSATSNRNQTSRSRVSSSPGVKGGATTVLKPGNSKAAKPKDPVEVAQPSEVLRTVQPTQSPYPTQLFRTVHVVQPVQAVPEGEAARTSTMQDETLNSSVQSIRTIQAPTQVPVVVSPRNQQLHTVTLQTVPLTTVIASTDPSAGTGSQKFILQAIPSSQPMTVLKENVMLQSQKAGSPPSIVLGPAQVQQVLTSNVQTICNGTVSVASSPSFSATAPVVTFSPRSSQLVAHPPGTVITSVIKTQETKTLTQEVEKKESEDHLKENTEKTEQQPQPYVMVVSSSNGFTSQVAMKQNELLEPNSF
Chain of CRX (O43186 whole entry): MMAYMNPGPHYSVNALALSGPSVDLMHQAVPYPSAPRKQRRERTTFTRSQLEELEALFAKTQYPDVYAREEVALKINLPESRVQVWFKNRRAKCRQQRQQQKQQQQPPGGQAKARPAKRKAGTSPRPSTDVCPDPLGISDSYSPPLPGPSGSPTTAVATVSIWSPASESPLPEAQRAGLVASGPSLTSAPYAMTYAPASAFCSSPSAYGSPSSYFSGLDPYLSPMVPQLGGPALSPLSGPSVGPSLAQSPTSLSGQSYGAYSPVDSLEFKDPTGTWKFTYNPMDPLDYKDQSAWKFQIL
Chain of SPIB (Q01892 whole entry): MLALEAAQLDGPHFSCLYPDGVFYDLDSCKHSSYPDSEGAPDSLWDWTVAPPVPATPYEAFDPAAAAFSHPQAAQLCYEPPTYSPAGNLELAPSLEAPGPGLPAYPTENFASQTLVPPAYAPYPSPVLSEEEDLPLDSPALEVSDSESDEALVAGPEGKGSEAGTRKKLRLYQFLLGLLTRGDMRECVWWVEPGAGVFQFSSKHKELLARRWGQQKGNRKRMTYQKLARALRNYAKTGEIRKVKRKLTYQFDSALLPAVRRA
Chain of HSF1 (Q00613 whole entry): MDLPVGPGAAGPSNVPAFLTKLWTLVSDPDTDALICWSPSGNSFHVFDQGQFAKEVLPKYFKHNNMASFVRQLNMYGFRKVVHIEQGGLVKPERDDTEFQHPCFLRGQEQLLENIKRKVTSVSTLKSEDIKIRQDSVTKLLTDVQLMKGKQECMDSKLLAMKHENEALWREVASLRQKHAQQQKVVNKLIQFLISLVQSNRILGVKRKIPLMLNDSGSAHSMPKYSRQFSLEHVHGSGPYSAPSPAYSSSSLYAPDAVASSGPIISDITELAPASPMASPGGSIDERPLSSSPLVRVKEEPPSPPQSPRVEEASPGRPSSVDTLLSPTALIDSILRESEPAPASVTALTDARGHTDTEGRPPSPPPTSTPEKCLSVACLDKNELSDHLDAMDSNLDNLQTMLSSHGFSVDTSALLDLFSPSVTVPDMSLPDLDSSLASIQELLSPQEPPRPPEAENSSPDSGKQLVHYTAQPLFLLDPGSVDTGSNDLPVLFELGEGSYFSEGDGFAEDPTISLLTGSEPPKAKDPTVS

For the sequence AAATAG, the binding signal in [1] is 1.18 fold enrichment (6-mer frequency, TF over GST control); in experiment [2], 1.1 fold enrichment (6-mer frequency, TF over GST control); in experiment [3] it was 1.12 fold enrichment (6-mer frequency, TF over GST control); in experiment [4], 1.22 fold enrichment (6-mer frequency, TF over GST control); in experiment [5] it was 1.08 fold enrichment (6-mer frequency, TF over GST control); in [6], 1.19 fold enrichment (6-mer frequency, TF over GST control). Also, the binding signal in [7] is 1.22 fold enrichment (6-mer frequency, TF over GST control); in experiment [8], 1.15 fold enrichment (6-mer frequency, TF over GST control); in [9], 1.08 fold enrichment (6-mer frequency, TF over GST control); in [10], 1.16 fold enrichment (6-mer frequency, TF over GST control); in [11] it was 1.2 fold enrichment (6-mer frequency, TF over GST control); in experiment [12] it was 1.09 fold enrichment (6-mer frequency, TF over GST control). Also, the binding signal in experiment [13] was 1.02 fold enrichment (6-mer frequency, TF over GST control); in [14], 1.15 fold enrichment (6-mer frequency, TF over GST control); in [15], 1.06 fold enrichment (6-mer frequency, TF over GST control); in experiment [16] it was 1.17 fold enrichment (6-mer frequency, TF over GST control); in experiment [17] it was 1.11 fold enrichment (6-mer frequency, TF over GST control); in experiment [18], 1.11 fold enrichment (6-mer frequency, TF over GST control).

Source of the values: paper PMC7862700, “An all-to-all approach to the identification of sequence-specific readers for epigenetic DNA modifications on cytosine”.
